HEK293 cAMP cs = counter-screen for TSHR agonists: cAMP increase in parental HEK293; parental HEK293 CNG cAMP sensor, membrane potential fluorescence; Potency, µM (top dose mostly 57.1 µM), most hits filed as activators; 73,000 tested, 2.5% active; AID 938; active = well fitted activation curve with a large enough effect; inconclusive = small, poorly fitted or top-dose-only effect; inactive = no such curve, though single readings can be large or run the other way; also: nearly all actives have a fitted effect of over 55% in size
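Parental HEK 293 cells stably expressing a modified CNG channel (no TSHR) report cAMP rise as membrane depolarization. Membrane potential dye with 100 uM RO 20-1724 was loaded for 60 min at room temperature, then compound added for 30 min; fluorescence read at 590 nm.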
IkB signaling = suppresses IkB signaling in ABC-DLBCL reporter cells; ABC-DLBCL IkBa-CBG/CBR dual luciferase ratio, 4 h; response scale: scaled: untreated 0%, proteasome inhibitor 100%; Potency, µM (doses to about 57.1 µM); 110,000 tested, 0.04% active; AID 445; active = well fitted curve in the direction sought with a large enough effect in the signal ratio, not every such curve was filed as active; inconclusive = small, poorly fitted or top-dose-only effect, or a change in a side signal; the % refers to the signal ratio;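 also: the direction sought is a rising ratio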
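Luminescence ratio of IκBα-fused green versus native red beetle luciferase in OCI-Ly3 cells, 4 h post-doxycycline with compound; red signal alone, scaled from basal (0%) to zero light (-100%), flagged nonspecific or cytotoxic effects.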
Hsp90 Hop PPI = changes Hsp90-Hop TPR2A binding signal, up or down; AlphaScreen TPR2A-His6 binding biotin-Hsp90 C-terminal peptide; Potency, µM (doses to about 57 µM); 71,000 tested, 0.44% active; active = well fitted curve in either direction with a large enough effect; inconclusive = small, poorly fitted or top-dose-only effect, or another doubt
CRE Fsk mod = alters forskolin-stimulated CRE reporter signaling in CHO cells. Potency, µM (series often up to 38.2 µM), hits mostly activators. CHO CRE-bla reporter (cAMP response element driving beta-lactamase), forskolin EC10, beta-lactamase ratio. AID 662. 71,000 tested, 2.5% active; active = well fitted activation curve with a large enough effect in the signal ratio, with a control signal flat, not every such curve was filed as active; inconclusive = small, poorly fitted or top-dose-only effect, or effect the other way, or a change in a side signal; the % refers to the signal ratio
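Modulation of forskolin-driven signalling is measured in CHO cells carrying a CRE-controlled beta-lactamase reporter. Cells are stimulated with EC10 NKH 477 in the presence of titrated compound for 3 h at 37 °C, then loaded with CCF4 for 2 h at room temperature.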
TSHR agonist = TSH receptor (human) agonism | P16473 | 73,000 tested, 0.48% active | Potency, µM (series often up to 57.1 µM), most hits filed as activators | HEK293-CNG-TSHR cells (CNG channel as cAMP sensor), membrane potential dye, cAMP; active = well fitted activation curve with a large enough effect in the main read-out, with a control signal flat, not every such curve was filed as active; inconclusive = small, poorly fitted or top-dose-only effect, or a change in a side signal; inactive = no such curve, though single readings can be large or run the other way; reference of the percent scale not stated here;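 also: the control signal comes from parental cells without the receptor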
Target sequence (P16473 whole entry, looked up): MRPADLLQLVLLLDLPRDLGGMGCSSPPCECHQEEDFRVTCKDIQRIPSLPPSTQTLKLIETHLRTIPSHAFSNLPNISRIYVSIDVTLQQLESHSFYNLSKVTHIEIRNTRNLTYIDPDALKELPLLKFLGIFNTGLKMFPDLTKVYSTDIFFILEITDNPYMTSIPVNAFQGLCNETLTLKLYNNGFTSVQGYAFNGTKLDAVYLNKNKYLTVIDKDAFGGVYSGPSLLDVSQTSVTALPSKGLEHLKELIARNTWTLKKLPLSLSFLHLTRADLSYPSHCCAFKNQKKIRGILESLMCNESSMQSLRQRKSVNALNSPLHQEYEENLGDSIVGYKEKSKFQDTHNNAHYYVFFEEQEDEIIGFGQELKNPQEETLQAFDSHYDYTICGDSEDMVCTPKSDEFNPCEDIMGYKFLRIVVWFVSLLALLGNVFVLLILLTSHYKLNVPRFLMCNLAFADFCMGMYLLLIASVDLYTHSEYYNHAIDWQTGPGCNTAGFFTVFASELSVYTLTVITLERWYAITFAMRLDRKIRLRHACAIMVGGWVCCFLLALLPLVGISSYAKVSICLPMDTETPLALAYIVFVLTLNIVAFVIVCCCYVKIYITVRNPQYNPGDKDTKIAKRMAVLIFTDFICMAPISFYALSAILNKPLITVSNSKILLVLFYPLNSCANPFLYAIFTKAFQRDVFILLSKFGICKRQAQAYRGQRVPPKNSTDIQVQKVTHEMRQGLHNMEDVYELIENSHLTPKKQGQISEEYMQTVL
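HEK 293 cells stably expressing TSHR and a cAMP-gated CNG channel; parental CNG-only cells as counterscreen. Cells preloaded 60 min with membrane potential dye plus 100 uM RO 20-1724, then compound 30 min; fluorescence read at 590 nm.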
Numbers stand for hits; n = inactive; u = inconclusive; x = no result given; [ ] = remark or other dose. Sampled rows, rich in hits. Any-hit rate of the full collection: about 3.5%.

SMILES	HEK293 cAMP cs	IkB signaling	Hsp90 Hop PPI	CRE Fsk mod	TSHR agonist
CCc1c(C)c2ccc(OCC(=O)OC(C)C)c(C)c2oc1=O	25.1µM	n	n	n	u
c1cn(-c2ncnc3ccc(-c4ccoc4)cc23)cn1	n	n[11.4 µM]	n	u	n
COc1cc(-c2nnc(CSc3nc4ccccc4s3)o2)cc(OC)c1OC	32µM	u	n	u	u
COc1ccc(Oc2ncc3nc(C)c(=O)n(Cc4cccs4)c3n2)cc1	u	n[11.4 µM]	n	10µM	u
COc1cccc(OCc2nnc(SCC(=O)OC3CCCCC3)n2C)c1	16µM	n	n	n	u
CCN[C@@H]1CN(CCCOC)S(=O)(=O)c2sc(S(N)(=O)=O)cc21	n	n	n	n	n
Cc1c(OCC(=O)OC(C)C)ccc2c3c(c(=O)oc12)CCC3	u	n	n	n	u
NC(N)=NCCCC(=O)O	n[11.4 µM]	n[11.4 µM]	n[11 µM]	n[7.6 µM]	n[11.4 µM]
Cc1ccc2c(c1)N(CC(=O)N(Cc1ccc3c(c1)OCO3)CC1CCCO1)C(=O)C(C)O2 (stereo not drawn)	20µM	n	n	n	u
C[C@@H]1CNCCN1S(=O)(=O)c1cccc2cnccc12	n	u	n	u	n
C[C@H]1CC(C)(C)C[C@@](OCCN2CCCCC2)(c2ccccc2)C1	5µM	n[11.4 µM]	u	n[7.6 µM]	u
C=CCn1c(SCC(=O)c2cccs2)nc2sc(CC)cc2c1=O	16µM	n	n	u	u
CCc1ccccc1OC[C@@H](O)CN[C@H]1CCCc2ccccc21	40µM	u	n	u	u
Cc1occc1-c1nnc(SCC(=O)c2ccc(F)cc2)n1Cc1ccco1	n	n	n	n	n
COc1ccc(-c2noc(CSc3nc4ccccc4c(=O)n3-c3ccccc3)n2)cc1OC	n	n	n	u	n
CCOC(=O)c1cc(C#N)c(NCc2ccccc2)nc1C	n	n	n	u	n
CCOc1ccc(CCNC(=O)c2c(C)oc3ncn(CC(C)C)c(=O)c23)cc1OCC	x	n	x	x	x
Cc1ccc(-c2cc(C(=O)N3CCOCC3)c3ccccc3n2)cc1	n	n	n	u	25µM
O=C(CSCc1nc2cccnc2n1C1CCCCC1)NCc1cccc(Br)c1	x	n	x	x	x
Cc1nc2cnc(N(C)C)nc2n(C[C@H]2CCCO2)c1=O	u	n[11.4 µM]	n	10µM	u
CCCn1c(C)nc2c(Nc3ccccc3)nc(C)nc21	n	x	n	12.6µM	n
CCOC(=O)c1cc(-c2ccccc2)n(CC(=O)NCc2ccccc2)c1C	x	n	x	x	x
CC(C)CSc1nc2c(c(=O)[nH]c(=O)n2C)n1CCc1ccccc1	u	n	n	n	u
CCN(Cc1ccccc1)C(c1ccncc1)c1nnnn1C(C)(C)C (stereo not drawn)	u	n	n	n	u
CC(=O)Nc1ccc(S(=O)(=O)NC(CC(=O)O)c2ccc(OC(C)C)cc2)cc1 (stereo not drawn)	n	n	n	n	n[11.4 µM]
SMILES	HEK293 cAMP cs	IkB signaling	Hsp90 Hop PPI	CRE Fsk mod	TSHR agonist
Cc1ccccc1Nc1nc(N)nc(CSc2nc3ccccc3c(=O)n2CCCO)n1	n	n	n	6.3µM	n
Cn1c(C(=O)Nc2ccc3c(c2)OCO3)cc2c(=O)n(C)c3ccccc3c21	n	n	n[2.3 µM]	1.6µM	n
CCCCCn1c(Sc2nc3ccccc3s2)nc2c1c(=O)[nH]c(=O)n2C	u	n	n	13µM	u
N#CCCn1c(=O)c(-c2cc(F)cc(F)c2)nc2cnc(N3CCOCC3)nc21	n	n[11.4 µM]	n	u	n
Cc1cccc(-c2nc(C#N)c(N3CCCCCC3)o2)c1	n	n	u	u	25µM
CCCOc1nc2c(c(=O)n(C)c(=O)n2C)n1Cc1cccc2ccccc12	32µM	n	n	u	u
Cc1nc2ncnn2c(N2CCC(C(=O)NC3CCCC3)CC2)c1Cc1ccccc1	n	n	n	n	n
CCCCCSc1nc2c(c(=O)[nH]c(=O)n2C)n1C(C)C	n	n	n	10µM	n[11.4 µM]
COc1cccc(-c2ccc3ncnc(NCc4ccc(OC)cc4OC)c3c2)c1	u	n[11.4 µM]	n	1.58µM	u
Clc1ccc(CSc2nnc(-c3ccncc3)o2)c(Cl)c1	20µM	n	n	u	u
CCCCN(CC)CCNS(=O)(=O)c1cccc2cccnc12	n	n	n	n	n
O=C(NCC(=O)N(Cc1cccs1)C(C(=O)NC1CCCC1)c1ccncc1)c1ccco1 (stereo not drawn)	n	n	n	n	n
O=C1c2ccccc2N2C(=O)c3ccccc3C2N1Cc1ccco1 (stereo not drawn)	25µM	n	n	u	u
CCn1c(=O)c(C(=O)NCc2cccnc2)c(O)c2ccccc21	n	n	n	2.5µM	n
CCOc1ccc(NC(=O)Cn2cnc3sc(C)c(S(=O)(=O)N4CCN(c5ccccc5OC)CC4)c3c2=O)cc1	x	n	x	x	x
Cc1ccc2c(c1)N(CC(=O)c1cccc(Cl)c1)C(=O)C(C)O2 (stereo not drawn)	20µM	n	n	n	u
COc1cccc(Cn2c(Oc3cccc(C)c3)nc3c2c(=O)n(C)c(=O)n3C)c1	25µM	u	n	u	u
CCc1cccc(Nc2cc(C)nc3nc(C)nn23)c1	n	n	n	10µM	n
COc1ccc(CN(C(=O)CNC(=O)c2ccco2)C(C(=O)NC2CCCC2)c2ccco2)cc1 (stereo not drawn)	n	n	n	n	n
O=C(CCC1N=C2c3ccccc3N=C(SCc3ccc(Cl)cc3)N2C1=O)NCc1ccco1 (stereo not drawn)	20µM	n	n	u	u
COc1ccc(N2CCN(C(CNC(=O)CC(C)C)c3ccc4c(c3)OCO4)CC2)cc1 (stereo not drawn)	x	n	x	x	x
CC(C)(C)n1ncc2c(=O)n(Cc3ccc(Cl)cc3Cl)cnc21	u	n	n	u	u
COC(=O)c1c(-c2cccs2)csc1NC(=O)c1ccc(C(C)(C)C)cc1	x	n	x	x	x
COc1ccc(CNc2ncnc3ccc(-c4c(C)noc4C)cc23)c(OC)c1	n	u	n	5.01µM	n
CN(CCc1ccccn1)C(=O)c1nn2c(C(F)(F)F)cc(-c3ccco3)nc2c1Cl	n[11.4 µM]	n	n[11 µM]	3.16µM	n[11.4 µM]
Cc1ccc(C(=O)N2CCCC(c3nc4c(nnn4Cc4ccccc4)c(=O)[nH]3)C2)cc1 (stereo not drawn)	25µM	n	n	u	u
Cc1nc(SCC(=O)OCc2ccccc2)c2c(=O)n(C)c(=O)n(C)c2n1	n	n	n	n	n
CC1CCCCN1c1nc(-c2ccc(C(C)(C)C)cc2)nc2ccccc12 (stereo not drawn)	x	n	x	x	x
COC(=O)c1ccccc1NC(=O)c1ccccc1OC	16µM	n	u	u	u
CCc1nc(SCC(=O)Nc2cc(C)on2)c2c(=O)n(C)c(=O)n(C)c2n1	n	n	n	u	n[11.4 µM]
